Assay results: PubChem BioAssay AID624351 (Southern Research Specialized Biocontainment Screening …, 2012)
“And” between values parts separate entries of the source, which are not always exact repeats. Equal values may be shown once. The whole screen tested about 2,400 compounds, of which about 1,400 (58%) were called active. The set was probably picked from earlier hits. This is one part of the list. A number with no mark means an inactive call.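 Rule for the calls: active = inhibition of 30% or more at any tested dose; inconclusive = primary hits over the limit that were never retested; inactive = the rest.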

Assay: coupled detection enzyme interference, dose response, artefact control for MgcRacGAP inhibitor project, biochemical, coupled enzyme counter-screen (AID 624351);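 note: signal is the ADP detection kit reading of free GDP without any GAP enzyme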;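 for inhibition: 0% = median positive control wells and 100% = median negative control wells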
Conditions: ADP Hunter coupled enzyme counter-screen, fluorescence, no MgcRacGAP; series mostly up to 80 µM; inhibition: at the top concentration

| SMILES | inhibition | IC50 |
| --- | --- | --- |
| CC1=NNC(=O)C1Br (stereo unspecified) | 5.41% | – |
| Cc1cccc(N2C(=O)/C(=C/c3ccc(CN(CCC#N)S(C)(=O)=O)o3)C(=O)NC2=S)c1 | -15.4% | – |
| Cc1ccc(OCC(=O)N2CCN(Cc3ccc([N+](=O)[O-])cc3)CC2)cc1 | 11.2% | – |
| O=C1NC(=O)C(=Cc2cccs2)C(=O)N1 | 1.78% | – |
| CCN1CCN(CC(c2ccccc2)c2ccccc2)CC1 | 21.3% | – |
| CSc1nc(N)c(N=Nc2ccc([As](=O)(O)O)cc2)c(=O)[nH]1 | 5.1% | – |
| COc1cc2c(ccc3c4cc(OC)c(OC)cc4c[n+](C)c23)cc1O | 25.9% | – |
| COc1ccc(CCNCc2ccccc2)cc1 | 14.1% | – |
| CC[N+](C)(CC)CCCCOc1ccc2c(c1)C(=O)c1cc(OCCCC[N+](C)(CC)CC)ccc1-2 | -3.48% | – |
| c1ccc(CN2CCN(Cc3ccc4ccccc4c3)CC2)cc1 | 21% | – |
| COc1ccc(-n2c(/C=C/c3ccc(O)c(OC)c3)nc3ccccc3c2=O)cc1 | – | 43.2 µM (active) |
| COc1ccccc1OCC#CCN1CCCC1 | 13.8% | – |
| O=C(O)CCn1cc(C=C2C(=O)NC(=S)NC2=O)c(-c2cccc(Br)c2)n1 | 2.64% | – |
| COP(=S)(OC)SCn1nnc2ccccc2c1=O | 3.35% | – |
| O=C(COc1ccccc1)N1CCN(C2CCCC2)CC1 | 18.8% | – |
| N/C(=N\[N+](=O)[O-])N/N=C/c1ccc(O)cc1 | – | 20.8 µM (active) |
| CN(C)C1C(=O)C(C(N)=O)=C(O)C2(O)C(=O)C3=C(O)c4c(O)cccc4C(C)(O)C3C(O)C12 (stereo unspecified) | -11.3% | – |
| O=C1NC(=O)N(c2ccc3c(c2)OCO3)C(=O)/C1=C\c1ccc(-c2ccccc2C(=O)O)o1 | 2.82% | – |
| C=CCN1C(=O)/C(=C/c2ccc(Br)s2)C(=O)NC1=S | 1.24% | – |
| O=c1c2ccccc2nc(/C=C/c2ccc(O)cc2)n1-c1ccccc1O | – | 60.4 µM (active) |
| Cc1ccccc1N1C(=O)NC(=O)/C(=C\c2cnn(-c3ccccc3)c2)C1=O | 0.64% | – |

| SMILES | inhibition | IC50 |
| --- | --- | --- |
| O=C1NC(=O)C(=Cc2ccco2)C(=O)N1 | 1.13% | – |
| CN(C)c1ccc2c(c1)N=C(c1ccco1)OP2(=S)N1CCOCC1 (stereo unspecified) | 3.53% | – |
| c1ccc2c(c1)Nc1ccccc1S2 | – | 17.2 µM (active) |
| C1=Cc2ccccc2Nc2ccccc21 | – | 12.4 µM (active) |
| COc1ccc(N2CC2c2ccncc2)cc1 (stereo unspecified) | 15.4% | – |
| CN1C2CCC1/C(=C/c1ccccn1)C(=O)/C2=C\c1ccccn1 | 1.44% | – |
| CCc1ccc(CNCCc2c[nH]c3ccccc23)cc1 | 14.5% | – |
| Cc1nn(CCC#N)c2c1P(=S)(N1CCCC1)OC(c1ccc(F)cc1)=N2 (stereo unspecified) | 2.38% | – |
| CN1CCN(c2ccc(N)c(N3CCN(C)CC3)c2)CC1 | – | 56 µM (active) |
| O=C(O)c1ccc(-n2c(O)c(/C=C3\C=Nc4ccccc43)c(=O)[nH]c2=O)cc1 | 4.69% | – |
| O=C(O)c1ccccc1-c1ccc(C=C2C(=O)N(c3ccccc3)C(=S)N(c3ccccc3)C2=O)o1 | -13.5% | – |
| COc1ccc(CCNCc2cccc(C(F)(F)F)c2)cc1OC | 7.61% | – |
| N/C(=N\N=C/c1ccc(-c2ccc(O)c(C(=O)O)c2)o1)N[N+](=O)[O-] | 9.45% | – |
| O=C(O)CCn1cc(C=C2C(=O)NC(=O)NC2=O)c(-c2ccc(Br)cc2)n1 | 2% | – |
| CN(C)c1ccc(NC(=O)CN2C(=O)CN=C(c3ccccc3)c3ccccc32)cc1 | – | 73.3 µM (active) |
| Clc1ccc(OCC#CCN2CCCCCC2)cc1 | 12.5% | – |
| COc1cccc(CN2CCN(Cc3cccc(F)c3)CC2)c1 | 25.4% | – |
| COc1ccccc1CNCCc1cccc(Cl)c1 | 17.4% | – |
| O=C1NC(=O)C(=Cc2cc(Cl)ccc2OCc2ccc(C(=O)O)cc2)C(=O)N1 | 3.85% | – |
| NC(N)=N/N=C/c1ccc(N(c2ccccc2)c2ccccc2)cc1 | 9.2% | – |
| COc1ccccc1OCC#CCN1CCCC(C)C1 (stereo unspecified) | 14.2% | – |

| SMILES | inhibition | IC50 |
| --- | --- | --- |
| Nc1ccc(Sc2ccc(N)cc2)cc1 | – | 10.4 µM (active) |
| COc1ccc(CN2CCN(Cc3ccccc3OC)CC2)cc1 | 26.5% | – |
| O=C(COc1ccc2ccccc2c1)N1CCN(Cc2ccncc2)CC1 | 27% | – |
| O=C1NC(=S)N(c2ccccc2)C(=O)/C1=C/c1ccco1 | 0.33% | – |
| CC1CN1P(=O)(Oc1ccc2ccccc2c1)N1CC1C (stereo unspecified) | 26.3% | – |
| C=CCN1C(=O)NC(=O)/C(=C/C=C/c2ccccc2)C1=O | -1.77% | – |
| O=P(Oc1ccc(-c2ccccc2)cc1)(N1CC1)N1CC1 | 12.6% | – |
| O=C(CNC1CCCC1)Nc1ccc(N2CCCCCC2)cc1 | 23.6% | – |
| CCc1c(C)nc(N)nc1N1N=C1SC(C(C)=O)C(C)=O | 12.9% | – |
| CN1CCN(c2ccc(N)cc2)CC1 | – | 42.7 µM (active) |
| Cc1cc(/C=C2\C(=O)NC(=O)N(c3cccc(F)c3)C2=O)c(C)n1-c1cc(C(=O)O)cc(C(=O)O)c1 | -5.74% | – |
| Cc1ccc2c(C)c3ccc4ccccc4c3c[n+]2c1 | 17.8% | – |
| O=C1NC(=O)N(CCC2=CCCCC2)C(=O)/C1=C/c1ccc(O)cc1 | -1.03% | – |
| Cc1cc(-c2cc(C)c(N)c(C)c2)cc(C)c1N | – | 11.2 µM (active) |
| Cn1cccc1/C=C1\C(=O)NC(=O)N(Cc2ccco2)C1=O | 4.1% | – |
| CCN(CCCl)c1cc(CN(C)C)cc(NC(=O)c2ccc(C(=O)Nc3cc(CN(C)C)cc(N(CC)CCCl)c3)cc2)c1 | 2.58% | – |
| CN(C)c1ccc(/C=C/c2cc[n+](C)c3ccccc23)cc1 | – | 47.2 µM (active) and 59.7 µM (active) |
| CN(C)[C@@H]1C(=O)C(C(N)=O)=C(O)[C@@]2(O)C(=O)C3=C(O)c4c(O)cccc4[C@@](C)(O)[C@H]3[C@H](O)[C@@H]12 | -9.39% [at 5 µM] | – |
| O=C1NC(=O)C(=Cc2c(Cl)cccc2Cl)C(=O)N1 | 2.89% | – |
| COc1cc(-c2ccc(N)c(OC)c2)ccc1N | – | 8.45 µM (active) |
| COc1cc(N2CCOCC2)ccc1/C=C1\C(=O)NC(=O)N(Cc2cccs2)C1=O | 4.76% | – |

| SMILES | inhibition | IC50 |
| --- | --- | --- |
| CC1=NCCc2c1[nH]c1cc(O)ccc21 | – | 10.2 µM (active) |
| Cc1ccc(N2C(=O)NC(=O)/C(=C/c3ccoc3)C2=O)cc1 | 1.28% | – |
| Fc1ccc(CNCCc2ccccc2)cc1 | 17.9% | – |
| CCc1ccc(N2C(=O)NC(=O)/C(=C\c3cc(C)n(-c4cc(C(=O)O)cc(C(=O)O)c4)c3C)C2=O)cc1 | -1.7% | – |
| COc1cc(/C=C2/C(=O)NC(=O)N(c3ccccc3)C2=O)ccc1O | 20.2% | – |
| Nc1ccc(-c2ccc(N)cc2)cc1 | – | 8 µM (active) |
| O=C(COc1ccccc1)N1CCN(CC2CC3C=CC2C3)CC1 (stereo unspecified) | 10.5% | – |
| O=C1NC(=S)N(C2CC2)C(=O)/C1=C/c1ccc2c(c1)CCN2CCCCl | -10.9% | – |
| CC1CCCCN1Cc1cccnc1 (stereo unspecified) | 21.8% | – |
| COc1cc(CNCCc2ccc3c(c2)OCO3)cc(OC)c1OC | 18% | – |
| COc1ccc(Br)cc1CNCCc1cccc(Cl)c1 | 18.7% | – |
| COc1cc(C=C2C(=O)NC(=O)NC2=O)ccc1OCc1ccc([N+](=O)[O-])cc1 | 3.37% | – |
| CCN(CC)c1ccc(/C=C2/C(=O)NC(=O)N(Cc3ccco3)C2=O)cc1 | -0.29% | – |
| O=[N+]([O-])c1ccc2c(c1)Cc1cc(O)ccc1-2 | – | 24.5 µM (active) |
| Cc1cccc(OCC(=O)N2CCN(Cc3ccncc3)CC2)c1 | 26.2% | – |
| Brc1cccc(CNCCc2ccc3c(c2)OCO3)c1 | 15.8% | – |
| O=P1(c2ccccc2)Nc2ccccc2N1c1ccccc1 (stereo unspecified) | – | 29.5 µM (active) |
| O=C1CN(O)C(c2ccccc2)=c2cc(Br)ccc2=N1 | -8.57% | – |
